Laboratory results: PMC5540273 (PLoS ONE, 2017)

Assays:
Settings in all cases: concentration: 1 μM, replicates: in singlicate; n = 1
[1] = system: PAK1
[2] = system: PAK2
[3] = system: PAK3
[4] = system: PAK4
[5] = system: PAK6
[6] = system: PAK7
[7] = system: T1, PCTK1
T1 construct: gene CDK16

[8] = system: T2, PCTK2
T2 construct: gene CDK17

[9] = system: T3, PCTK3
T3 construct: gene CDK18

[10] = system: PDGFRA
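Further: KINOMEscan kinase panel screen.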

Row | SMILES | %Inh [1] | %Inh [2] | %Inh [3] | %Inh [4] | %Inh [5] | %Inh [6] | %Inh [7] | %Inh [8] | %Inh [9] | %Inh [10]
1 | Fc1cccc(COc2ccc(Nc3ncnc4cc[nH]c34)cc2Cl)c1 | 30% | 35% | 10% | 26% | 0% | 22% | 5% | 48% | 10% | 22%
2 | FC(F)(F)c1ccc(-c2cc(-c3c[nH]nc3-c3ccccn3)ccn2)cc1 [GW599550] | 11% | 28% | 32% | 0% | 0% | 0% | 0% | 11% | 25% | 11%
3 | CC(C)N1CCC(n2cnc(-c3ccc(F)cc3)c2-c2ccnc(N)n2)CC1 [SB-223132] | 19% | 23% | 0% | 26% | 0% | 0% | 0% | 0% | 7% | 0%
4 | CCn1c(-c2ccncc2)nc2cnccc21 [SB-735216] | 0% | 47% | 0% | 0% | 0% | 0% | 0% | 0% | 0% | 13%
5 | Clc1ccc(-c2cc(-c3c[nH]nc3-c3ccccn3)ccn2)cc1 [GW681251] | 3% | 0% | 2% | 39% | 1% | 0% | 0% | 0% | 12% | 0%
6 | FC(F)(F)c1ccc(-c2nn3ncccc3c2-c2ccnc(Nc3cccc(C(F)(F)F)c3)n2)cc1 [GW828205] | 37% | 30% | 0% | 7% | 20% | 0% | 0% | 0% | 0% | 0%
7 | OCCOCCn1ccc2ncnc(Nc3ccc(Oc4cccc(Cl)c4)c(Cl)c3)c21 | 0% | 0% | 18% | 0% | 0% | 0% | 0% | 0% | 6% | 0%
8 | c1ccc(-c2ccc3c(-c4ccnc(Nc5ccc6c(c5)OCCO6)n4)cnn3n2)cc1 [GW818941] | 6% | 28% | 18% | 0% | 83% | 0% | 0% | 7% | 0% | 8%
9 | CSc1nn2c(=O)cc(N3CCOCC3)nc2n1Cc1cccc(Cl)c1Cl [GSK2347225] | 13% | 13% | 15% | 0% | 0% | 26% | 15% | 0% | 0% | 0%
10 | N#Cc1ccc(Oc2ccc(Nc3ncnc4cc[nH]c34)cc2Cl)cc1 | 35% | 45% | 24% | 19% | 27% | 15% | 0% | 13% | 20% | 25%
11 | Nc1nc(-c2ccc3c(N)n[nH]c3c2)cc(N2CCC[C@@H](C(=O)Nc3ccccc3)C2)n1.O=C(O)C(F)(F)F.O=C(O)C(F)(F)F [GSK2288359] | 2% | 0% | 27% | 0% | 0% | 6% | 14% | 8% | 0% | 15%
12 | C[C@H]1CC[C@@H](C(=O)Nc2ccccc2)CN1c1cc(-c2ccc3c(N)n[nH]c3c2)nc(N)n1 [GSK2283293] | 0% | 3% | 0% | 0% | 0% | 0% | 0% | 0% | 12% | 0%
13 | Cn1ccc2ncnc(Oc3ccc(NC(=O)Nc4cccnc4)c(Cl)c3)c21 | 17% | 24% | 38% | 1% | 16% | 0% | 19% | 12% | 0% | 91.8%
14 | CNc1nccc(-c2c(-c3ccc(F)cc3)ncn2CCCN2CCOCC2)n1 [SB-222516] | 65% | 85% | 0% | 0% | 0% | 0% | 0% | 0% | 0% | 0%
15 | Fc1ccc(Nc2nccc(-c3c(-c4ccc(Cl)cc4)nn4ncccc34)n2)cc1F [GW829058] | 21% | 24% | 15% | 27% | 34% | 14% | 23% | 0% | 13% | 19%
16 | C[C@@H]1CCN(C(=O)CO)C[C@@H]1N(C)c1ncnc2[nH]ccc12 | 0% | 0% | 0% | 0% | 0% | 2% | 0% | 0% | 4% | 0%

Row | SMILES | %Inh [1] | %Inh [2] | %Inh [3] | %Inh [4] | %Inh [5] | %Inh [6] | %Inh [7] | %Inh [8] | %Inh [9] | %Inh [10]
17 | Cn1cc(-c2ccc3c(c2)CCN3C(=O)Cc2cccc(C(F)(F)F)c2)c2c(N)ncnc21 [GSK2606414] | 0% | 0% | 25% | 0% | 0% | 0% | 4% | 0% | 0% | 38%
18 | COc1ccc(NC(=O)Nc2ccc(C)c(-c3ccc(C(=O)Nc4ccncc4)cc3)c2)cc1 [GSK1398475] | 0% | 0% | 3% | 0% | 0% | 9% | 0% | 0% | 0% | 28%
19 | COc1ccc(NC(=O)c2ccc(-c3cc(-c4nnc(C)o4)ccc3C)cc2)cc1 [GW595885] | 0% | 0% | 0% | 0% | 0% | 0% | 6% | 0% | 24% | 0%
20 | Cc1cccc(-c2nc(Nc3ccc4[nH]nnc4c3)c3ccccc3n2)n1 [GW867587] | 9% | 41% | 0% | 0% | 0% | 0% | 0% | 0% | 0% | 0%
21 | CN1CCC(n2cnc(-c3ccc(F)cc3)c2-c2ccnc(NC3CCNCC3)n2)CC1 [SB-229482] | 0% | 14% | 13% | 8% | 11% | 10% | 0% | 0% | 10% | 11%
22 | O=C(c1ccc(-c2cc(-c3c[nH]nc3-c3ccccn3)ccn2)cc1)N1CCCC1 [GW792479] | 8% | 0% | 0% | 16% | 9% | 0% | 0% | 0% | 3% | 0%
23 | Cc1ccc(O)cc1Nc1cc(C(F)(F)F)nc2ccc(-c3ccncc3)cc12 [GW630823] | 21% | 10% | 0% | 21% | 20% | 7% | 0% | 2% | 0% | 0%
24 | COc1cc2ncnc(Nc3ccc(OCc4ccccc4Br)c(Cl)c3)c2cc1OC.Cl [GI261590] | 14% | 22% | 38% | 0% | 0% | 5% | 0% | 0% | 0% | 0%
25 | Nc1n[nH]c2nnc(-c3ccccc3)cc12 [SB-517389] | 12% | 8% | 0% | 0% | 0% | 2% | 7% | 20% | 15% | 0%
26 | COC(=O)c1c(-c2ccccc2)c2cc(Cl)ccc2c(=O)n1Cc1ccc(S(C)(=O)=O)cc1 | 6% | 0% | 0% | 0% | 0% | 0% | 28% | 3% | 0% | 15%
27 | Cl.Cn1ccc(-c2cccc(Nc3ccnc4cc(-c5nccs5)ccc34)c2)n1 [GW525701] | 0% | 0% | 18% | 0% | 0% | 100% | 0% | 0% | 30% | 0%
28 | Nc1nc(-c2ccc3c(N)n[nH]c3c2)cc(N2CCCCC2)n1 [GSK2228768] | 2% | 20% | 6% | 0% | 0% | 0% | 5% | 0% | 9% | 0%
29 | FC(F)(F)c1cc(Nc2nccc(-c3c(-c4ccc(Cl)cc4)nn4ncccc34)n2)ccc1Cl [GW829351] | 0% | 17% | 0% | 0% | 0% | 0% | 0% | 0% | 0% | 0%
30 | O=c1cc(N2CCOCC2)nc2n(Cc3cccc(Cl)c3)ccn12 [GSK2296823] | 6% | 10% | 0% | 0% | 0% | 53% | 5% | 0% | 17% | 0%
31 | CC(C)(C)c1ccc(-n2cnc3c(N)ncnc32)cc1 [SKF-97263] | 9% | 0% | 22% | 0% | 0% | 0% | 0% | 0% | 30% | 13%
